The structures appear in SMILES notation. Inconclusive results are not listed. Values without a mark were called inactive. The source made the active and inactive calls. Calls come from the whole dose curve; as a rule, active = well fitted curve in the direction sought with a large enough effect in the repeat runs; inconclusive = weak or mixed curves; inactive = no such curve, though single readings can be large; an effect the other way counts as inactive or inconclusive.
% is set by controls: 0 for no effect and ±100 for the full control effect.

The first experiment can be described thus: qHTS assay to identify small molecule agonists of the RXR signaling pathway - cell viability counter screen (AID 1159529).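 For activity change, negative = cytotoxicity: HEK 293T cells carrying an RXR-alpha UAS beta-lactamase reporter.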 Note: nearly all actives have a fitted effect of over 50% in size. Note: potency is the fitted concentration of half-maximal effect. As to conditions: RXR-alpha-bla HEK293T viability, CellTiter-Glo, 16 h; series mostly up to 76.8 µM; activity change, negative = cytotoxicity: at the top concentration. A digest of the protocol:
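Counter screen: CellTiter-Glo luminescence. Cells: RXR-alpha-UAS-bla HEK 293T. Medium: 2% charcoal-stripped FBS. Treatment: 16 h, 37 C. Reagent incubation: 30 min, RT.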
(qHTS replaces the single test concentration by a dilution series.)
With `CCCCc1c(C)nc(NCC)nc1OS(=O)(=O)N(C)C`, the “activity change, negative = cytotoxicity” value was 3.68%.

`CN1C[C@H](CNC(=O)OCc2ccccc2)C[C@@H]2c3cccc4c3c(cn4C)C[C@H]21`: the “activity change, negative = cytotoxicity” value is -14.1% [at 35.3 µM].

On to `NS(=O)(=O)C(F)(F)C(F)(F)C(F)(F)C(F)(F)C(F)(F)C(F)(F)C(F)(F)C(F)(F)F`, for which the “activity change, negative = cytotoxicity” value is 11.9%.

In the case of `CC(O)(CS(=O)(=O)c1ccc(F)cc1)C(=O)Nc1ccc(C#N)c(C(F)(F)F)c1` (stereo not given), the Potency is 22.7 µM (active).

Consider `CCCCOC(=O)c1ccccc1C(=O)OCc1ccccc1`, for which the “activity change, negative = cytotoxicity” value was -20.4%.

With `CO/C=C(/C(=O)OC)c1ccccc1COc1cccc(C(F)(F)F)n1`, the “activity change, negative = cytotoxicity” value is 7.66%.

As to `COc1nn(C(=O)NS(=O)(=O)c2ccccc2OC(F)(F)F)c(=O)n1C`, the “activity change, negative = cytotoxicity” value is 9.25%.

For the compound `CC(C)(OO)c1ccccc1`, the “activity change, negative = cytotoxicity” value is -5.21%.

As to `CCOS(C)(=O)=O`, the “activity change, negative = cytotoxicity” value is 20%.

For `CCCN(CCC)c1c([N+](=O)[O-])cc(S(C)(=O)=O)cc1[N+](=O)[O-]`, the “activity change, negative = cytotoxicity” value is 2.02%.

In the case of `II`, the Potency was 6.92 µM (active).

Regarding `CN(C)c1ccc(N(C)C)cc1`, the “activity change, negative = cytotoxicity” value was -12.9%.

As to `CCOP(=S)(OCC)SCn1nnc2ccccc2c1=O`, the “activity change, negative = cytotoxicity” value is -1.31%.

In the case of `O=C1c2ccccc2C(=O)C1C(=O)C(c1ccccc1)c1ccccc1`, the “activity change, negative = cytotoxicity” value was -1% [at 35.3 µM].

On to `c1cc2ccc3cccc4ccc(c1)c2c34`, for which the Potency was 36.3 µM (active).

For `CN1[C@@H]2CC[C@H]1CC(OC(=O)c1cc(Cl)cc(Cl)c1)C2` (stereo not given in full), the Potency is 3.79 µM (active).

Regarding `CCCC(=O)Cl`, the “activity change, negative = cytotoxicity” value was 0.1%.

Take `C[C@]12CC[C@H]3[C@@H](CCC4=CC(=O)CC[C@@H]43)[C@@H]1CC[C@@H]2OC(=O)CCC1CCCCC1`: the “activity change, negative = cytotoxicity” value was -18.8% [at 35.3 µM].

For the compound `O=NN1CCCCCC1`, the “activity change, negative = cytotoxicity” value is -7.97%.

Take `COc1c(C(C)(C)C)cc([N+](=O)[O-])c(C)c1[N+](=O)[O-]`: the “activity change, negative = cytotoxicity” value was 1.8%.

On to `OC(c1ccc(Cl)cc1)(c1ccc(Cl)cc1)c1cccnc1`, for which the “activity change, negative = cytotoxicity” value was 4.03%.

On to `CCCCCCC#N`, for which the “activity change, negative = cytotoxicity” value was -4.31%.

On to `CC(C)(C)C(O)C(Oc1ccc(Cl)cc1)n1cncn1` (stereo not given), for which the “activity change, negative = cytotoxicity” value was -19.6%.

A short description of another experiment: qHTS assay to identify small molecule antagonists of the retinoid acid receptor (RAR) signaling pathway - cell viability counter screen (AID 1159551). Note: nearly all actives have a fitted effect of over 35% in size. The conditions noted are these: C3RL4 cells viability, ATP luminescence (CellTiter-Glo), 6 h; series mostly up to 92.4 µM; activity change, negative = cytotoxicity: at the top concentration. A digest of the protocol: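 Cytotoxicity counter screen: ATP content quantified by CellTiter-Glo luminescence in C3RL4 cells treated 6 hr at 37 C with compound and retinol (1 uM final). Cells plated at 1,000/well and cultured overnight before dosing.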
Take `CCCCc1c(C)nc(NCC)nc1OS(=O)(=O)N(C)C`: the “activity change, negative = cytotoxicity” value is 0.0165%.

Consider `CC(=O)CCC(C)=O`, for which the “activity change, negative = cytotoxicity” value was -1.1%.

For the compound `CN1C[C@H](CNC(=O)OCc2ccccc2)C[C@@H]2c3cccc4c3c(cn4C)C[C@H]21`, the “activity change, negative = cytotoxicity” value is -4.81% [at 42.5 µM].

With `NS(=O)(=O)C(F)(F)C(F)(F)C(F)(F)C(F)(F)C(F)(F)C(F)(F)C(F)(F)C(F)(F)F`, the “activity change, negative = cytotoxicity” value was -2.12%.

With `O=C(OC1CCCCC1)c1ccccc1C(=O)OC1CCCCC1`, the “activity change, negative = cytotoxicity” value is -8.32%.

Turning to `CC(O)(CS(=O)(=O)c1ccc(F)cc1)C(=O)Nc1ccc(C#N)c(C(F)(F)F)c1` (stereo not given), the “activity change, negative = cytotoxicity” value is -4.84% [at 42.5 µM].

Turning to `O=C1C(=O)c2cccc3cccc1c23`, the “activity change, negative = cytotoxicity” value was -3.03%.

Regarding `CCCCOC(=O)c1ccccc1C(=O)OCc1ccccc1`, the Potency result was “inactive”.

As for `CCCC(Cn1cncn1)c1ccc(Cl)cc1Cl` (stereo not given), the “activity change, negative = cytotoxicity” value was -6.28%.

`COc1nn(C(=O)NS(=O)(=O)c2ccccc2OC(F)(F)F)c(=O)n1C`: the “activity change, negative = cytotoxicity” value is 1.17%.

In the case of `CC(C)(OO)c1ccccc1`, the “activity change, negative = cytotoxicity” value is 0.812%.

Take `CCOS(C)(=O)=O`: the “activity change, negative = cytotoxicity” value was 3.8%.

For the compound `CCCN(CCC)c1c([N+](=O)[O-])cc(S(C)(=O)=O)cc1[N+](=O)[O-]`, the “activity change, negative = cytotoxicity” value was -2.41%.

Take `CN(C)c1ccc(N(C)C)cc1`: the “activity change, negative = cytotoxicity” value was -9.96%.

Regarding `Cc1c(F)c(F)c(COC(=O)C2C(/C=C(\Cl)C(F)(F)F)C2(C)C)c(F)c1F` (stereo not given), the “activity change, negative = cytotoxicity” value was -0.45%.

As to `Clc1ccc(C2(Cn3cncn3)CC(Br)CO2)c(Cl)c1` (stereo not given), the “activity change, negative = cytotoxicity” value is -1.47%.

With `CCOP(=S)(OCC)SCn1nnc2ccccc2c1=O`, the “activity change, negative = cytotoxicity” value was -3.19%.

On to `O=C1c2ccccc2C(=O)C1C(=O)C(c1ccccc1)c1ccccc1`, for which the “activity change, negative = cytotoxicity” value was -4.2% [at 42.5 µM].

`O=C1C(Cl)C(CCl)CN1c1cccc(C(F)(F)F)c1` (stereo not given): the “activity change, negative = cytotoxicity” value is -0.702%.

On to `COCC(C)N(C(=O)CCl)c1c(C)csc1C` (stereo not given), for which the “activity change, negative = cytotoxicity” value was 2.4%.

For `c1cc2ccc3cccc4ccc(c1)c2c34`, the “activity change, negative = cytotoxicity” value is -0.733%.

In the case of `CN1[C@@H]2CC[C@H]1CC(OC(=O)c1cc(Cl)cc(Cl)c1)C2` (stereo not given in full), the “activity change, negative = cytotoxicity” value was -3.55% [at 42.5 µM].

In the case of `CCCC(=O)Cl`, the “activity change, negative = cytotoxicity” value is 3.05%.

With `C[C@]12CC[C@H]3[C@@H](CCC4=CC(=O)CC[C@@H]43)[C@@H]1CC[C@@H]2OC(=O)CCC1CCCCC1`, the “activity change, negative = cytotoxicity” value was -0.827% [at 42.5 µM].

Take `O=NN1CCCCCC1`: the “activity change, negative = cytotoxicity” value was 1.22%.

In the case of `C[C@@H]1CC[C@H]2[C@@H](C)C(=O)O[C@@H]3O[C@@]4(C)CC[C@@H]1[C@]32OO4`, the “activity change, negative = cytotoxicity” value is -0.311% [at 42.5 µM].

As for `COc1c(C(C)(C)C)cc([N+](=O)[O-])c(C)c1[N+](=O)[O-]`, the “activity change, negative = cytotoxicity” value is -3.26%.

For the compound `OC(c1ccc(Cl)cc1)(c1ccc(Cl)cc1)c1cccnc1`, the “activity change, negative = cytotoxicity” value was -0.767%.

For the compound `O=C1NCN(c2ccccc2)C12CCN(CCCOc1ccc(F)cc1)CC2`, the “activity change, negative = cytotoxicity” value is 5.84% [at 42.5 µM].

Turning to `CCCCCCC#N`, the “activity change, negative = cytotoxicity” value is 2.58%.

Consider `CC1(C)CCC(Cc2ccc(Cl)cc2)C1(O)Cn1cncn1` (stereo not given), for which the “activity change, negative = cytotoxicity” value is -7.29%.

Take `NCCCNCCCN`: the “activity change, negative = cytotoxicity” value was -5.53%.

With `CC(C)(C)C(O)C(Oc1ccc(Cl)cc1)n1cncn1` (stereo not given), the “activity change, negative = cytotoxicity” value is 0.738%.

Another experiment is described as follows: qHTS assay to identify small molecule antagonists of the retinoic acid receptor (RAR) signaling pathway (AID 1159552; note: nearly all actives have a fitted effect of over 50% in size; note: potency is the fitted concentration of half-maximal effect). The conditions noted are these: C3RL4 RARE luciferase reporter, retinol-stimulated, 6 h; series mostly up to 92.4 µM; activity, negative = inhibition: at the top concentration. Summed up: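 Antagonism of retinol-induced RARE reporter activity was measured in C3RL4 cells. Exposure to compounds and 1 uM final retinol lasted 6 hr at 37 C, with luminescence as endpoint.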
`CCCCc1c(C)nc(NCC)nc1OS(=O)(=O)N(C)C`: the “activity, negative = inhibition” value was -22.2%.

For the compound `CN1C[C@H](CNC(=O)OCc2ccccc2)C[C@@H]2c3cccc4c3c(cn4C)C[C@H]21`, the “activity, negative = inhibition” value was -7.13% [at 42.5 µM].

Take `NS(=O)(=O)C(F)(F)C(F)(F)C(F)(F)C(F)(F)C(F)(F)C(F)(F)C(F)(F)C(F)(F)F`: the “activity, negative = inhibition” value was 16.1%.

For `CC(O)(CS(=O)(=O)c1ccc(F)cc1)C(=O)Nc1ccc(C#N)c(C(F)(F)F)c1` (stereo not given), the “activity, negative = inhibition” value is -18.3% [at 42.5 µM].

Take `CCCCOC(=O)c1ccccc1C(=O)OCc1ccccc1`: the Potency result is “inactive”.

Regarding `COc1nn(C(=O)NS(=O)(=O)c2ccccc2OC(F)(F)F)c(=O)n1C`, the “activity, negative = inhibition” value is -10.9%.

Regarding `CC(C)(OO)c1ccccc1`, the “activity, negative = inhibition” value is 12.4%.

For `CCOS(C)(=O)=O`, the “activity, negative = inhibition” value was -26.2%.

Turning to `II`, the Potency is 68.6 µM (active).

For `CN(C)c1ccc(N(C)C)cc1`, the “activity, negative = inhibition” value was 282%.

In the case of `CCOP(=S)(OCC)SCn1nnc2ccccc2c1=O`, the “activity, negative = inhibition” value was 8.09%.

`O=C1c2ccccc2C(=O)C1C(=O)C(c1ccccc1)c1ccccc1`: the “activity, negative = inhibition” value was 76.9% [at 42.5 µM].

Regarding `c1cc2ccc3cccc4ccc(c1)c2c34`, the “activity, negative = inhibition” value was 40.3%.

In the case of `CN1[C@@H]2CC[C@H]1CC(OC(=O)c1cc(Cl)cc(Cl)c1)C2` (stereo not given in full), the “activity, negative = inhibition” value is -16.6% [at 42.5 µM].

On to `CCCC(=O)Cl`, for which the “activity, negative = inhibition” value is 52.4%.

`O=NN1CCCCCC1`: the “activity, negative = inhibition” value is 2.27%.

`COc1c(C(C)(C)C)cc([N+](=O)[O-])c(C)c1[N+](=O)[O-]`: the “activity, negative = inhibition” value is 3.6%.

For `OC(c1ccc(Cl)cc1)(c1ccc(Cl)cc1)c1cccnc1`, the “activity, negative = inhibition” value is -3.77%.

Take `CCCCCCC#N`: the “activity, negative = inhibition” value was 35.9%.

Source of the values: PubChem BioAssay (Tox21).
